Source: PubChem BioAssay AID778 (Sanford-Burnham Center for Chemical Genomics, 2007)
Among all 96,000 compounds or so, about 20,000 (21%) were called active.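 The calls were made as follows: active = CYP2C19 inhibition above a set limit at 5 µM in the primary screen (cut at about 50% in these data); inactive = the rest.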 A selection follows.

biological target: Cytochrome P450 2C19 (Homo sapiens) (UniProt P33261); assay: blockers of cytochrome P450 2C19 activity – biochemical, luminescence, ADME assay, primary screen (AID 778); details: CYP2C19 Supersomes, luciferin-H EGE luminescence, 30 min; at 5 µM; stronger effect = higher value;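 also: plate controls were negative control wells for no effect and 2.5 mM tranylcypromine positive control for full effect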
Sequence (P33261 whole entry, looked up): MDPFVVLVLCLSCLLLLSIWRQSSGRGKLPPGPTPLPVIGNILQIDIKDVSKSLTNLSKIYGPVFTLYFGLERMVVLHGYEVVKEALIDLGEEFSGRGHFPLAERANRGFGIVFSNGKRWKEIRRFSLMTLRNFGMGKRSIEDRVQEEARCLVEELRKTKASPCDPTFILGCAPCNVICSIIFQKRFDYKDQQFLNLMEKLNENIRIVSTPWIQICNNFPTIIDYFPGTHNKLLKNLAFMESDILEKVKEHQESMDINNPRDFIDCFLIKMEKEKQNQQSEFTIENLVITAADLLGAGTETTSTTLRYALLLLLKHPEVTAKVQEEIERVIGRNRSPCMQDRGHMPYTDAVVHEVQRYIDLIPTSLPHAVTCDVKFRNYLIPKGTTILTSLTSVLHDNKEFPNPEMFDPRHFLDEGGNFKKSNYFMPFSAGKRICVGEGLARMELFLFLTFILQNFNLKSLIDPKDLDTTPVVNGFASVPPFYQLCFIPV

SMILES	inhibition
O=P(O)(CP(=O)(c1ccccc1)c1ccccc1)c1ccccc1	-1.3% (inactive)
CSc1nnc(-c2ccncc2)n1CCCN1CCCC1=O	-0.2% (inactive)
COc1ccc(CN2CCn3ncc(C(=O)Nc4ccc(Cl)cc4Cl)c3C2=O)cc1	-8.8% (inactive)
COc1ccc(Br)cc1CN1CCN(C(=O)c2cccc(OC)c2OC)CC1	74% (active)
Cc1ccc(N(CC(=O)Nc2cc(C)cc(C)c2)S(=O)(=O)c2cccc3nonc23)cc1	14.2% (inactive)
COc1ccc(CCNC(=O)C2CCN(c3nn4c(=O)cc(C)nc4s3)CC2)cc1OC	-7% (inactive)
O=C(O)COc1ccc(-c2nccc(-c3cccs3)n2)cc1	-9.2% (inactive)
O=C(Nc1ccncc1)c1cc2ccccc2o1	99.6% (active)
O=C(CCS(=O)(=O)c1cccc2nonc12)NCCc1ccccc1Cl	75% (active)
O=C(NCCc1ccccc1)c1ccc(OCCOc2ccccc2)cc1	-7.8% (inactive)
CCOc1cc(S(=O)(=O)NC2CC(C)(C)NC(C)(C)C2)ccc1F	-5.3% (inactive)
O=c1[nH]c(=O)n(Cc2ccco2)c2c1C(C(F)(F)F)(C(F)(F)F)N=C(c1ccco1)N2	-12.6% (inactive)
CCS(=O)(=O)Nc1cc(C(=O)OC)ccc1C(=O)OC	49.8% (inactive)
CCc1c(C)nc2cc(C)[nH]n2c1=O	-0.7% (inactive)
COc1ccc(-c2nc(CS(=O)CC(=O)N3CCc4ccccc4C3)c(C)o2)cc1 (stereo unspecified)	17.7% (inactive)
CCN1C(=O)/C(=C2\SC(N3CCCCC3)=NC2=O)c2ccccc21	19.9% (inactive)
COC(=O)C(NC(=O)c1ccc(OC)cc1)(Nc1ncc(S(=O)(=O)c2ccc([N+](=O)[O-])cc2)s1)C(F)(F)F (stereo unspecified)	33.8% (inactive)
CC(CCO)Nc1nc2c([nH]1)c(=O)n(C)c(=O)n2C (stereo unspecified)	0.9% (inactive)
C(=C\c1ccccc1)/CSc1nnc(-c2cccnc2)n1Cc1ccco1	72.6% (active)
O=C(O)c1cccc2c1C(=O)N(C1CCCCC1)C2	-19.3% (inactive)
CN(C)c1ccc(-n2cccc2/C=C2/SC(=Nc3ccc(F)cc3)NC2=O)cc1	2.9% (inactive)

SMILES	inhibition
O=C(Nc1cccc2cccnc12)c1cccc(N2C(=O)CCC2=O)c1	22.2% (inactive)
COc1ccc(-c2nc(SCC(=O)N3CCOCC3)n[nH]2)cc1	1% (inactive)
CC(=O)Nc1ccc(S(=O)(=O)N2CCSCC2)cc1	11.2% (inactive)
COCCN(CC(=O)Nc1ccccc1C)S(=O)(=O)c1ccc(S(=O)(=O)N2CCCC2)cc1	5.4% (inactive)
CCCC(=O)Nc1nnc(CC(=O)OCC)s1	-0.3% (inactive)
COc1ccc(C2N=C(N)N=C(N)N2c2ccccc2)cc1OC (stereo unspecified)	57.2% (active)
Cc1ccc(CNC(=O)C2CC(c3ccccc3[N+](=O)[O-])=NO2)o1 (stereo unspecified)	61.7% (active)
O=C(COC(=O)c1ccccc1NC(=O)c1ccco1)Nc1ccc2c(c1)OC(F)(F)O2	57.4% (active)
CNC(=O)CSc1nnnn1-c1ccc(C)cc1C	49.1% (inactive)
Cc1nc(NC(=O)c2cccc(Cl)c2)sc1-c1csc(Nc2cccc(Cl)c2)n1	-18.9% (inactive)
O=S(=O)(NCC1OCCc2ccccc21)c1ccccc1 (stereo unspecified)	53.6% (active)
Cc1ccc2oc(=O)c3cnn(CC(=O)N4CCN(c5ccccn5)CC4)c3c2c1	10.9% (inactive)
COc1cc2[nH]c(=S)n(Cc3ccc(C)o3)c(=O)c2cc1OC	-7.9% (inactive)
Cc1ccc(N2C(=O)CC(NCc3ccc4c(c3)OCO4)C2=O)cc1Cl (stereo unspecified)	85% (active)
O=C(NCCOc1ccccc1)c1ccccc1	60.7% (active)
CCCC(NS(=O)(=O)c1ccc(OC)cc1)C(=O)O (stereo unspecified)	-12.7% (inactive)
Cc1nn(Cc2ccc(F)cc2)c(C)c1NC(=O)c1noc2c1CCc1ccccc1-2	1% (inactive)
CC(NC(=O)Nc1ccccc1)c1ccccc1 (stereo unspecified)	24.8% (inactive)
COc1cccc(CNc2nc3nc4c(c(=O)n3[nH]2)CCC4)c1	-17.3% (inactive)
O=C(CN1CCN(c2ccccn2)CC1)NCc1cccs1	34.7% (inactive)
CCOC(=O)CSc1ncc(-c2cccc(Cl)c2)cn1	11.1% (inactive)

SMILES	inhibition
CCCCN(CCCC)C(=O)CCS(=O)(=O)c1ccc2c(c1)n(C)c(=O)c(=O)n2C	3.1% (inactive)
CN(CC#CCC(c1ccccc1)c1ccccc1)C(C)(C)C	46.1% (inactive)
CCOC(=O)CNC(=O)CSc1nnnn1-c1cc(C)ccc1C	13.5% (inactive)
Cc1ccc(S(=O)(=O)N2CCN(C(=O)CCC(=O)NC3CCCc4ccccc43)CC2)cc1 (stereo unspecified)	23.8% (inactive)
CCOC(=O)c1ccc(NC(=O)CS(=O)(=O)c2cn(CC)c3ccccc23)cc1	20.6% (inactive)
Cc1noc(C)c1S(=O)(=O)NCCc1ccc(S(N)(=O)=O)cc1	-13.5% (inactive)
CCCc1nnc(NC(=O)c2cc(OC)cc(OC)c2)s1	32.5% (inactive)
O=C(O)CN(Cc1ccco1)S(=O)(=O)c1ccccc1	-12.5% (inactive)
COCCCNC(=O)c1ccc2c(c1)ncn2-c1ccccc1OC	1.5% (inactive)
O=C(Nc1cccc(Cl)c1)OCc1ccccn1	27.1% (inactive)
CC1Oc2ccccc2N(Cc2cccnc2)C1=O (stereo unspecified)	26.8% (inactive)
COc1ccc(-c2cc(C(F)(F)F)nc(S(C)(=O)=O)n2)cc1OC	12.6% (inactive)
C=CCn1c(C(C)NC(=O)CC)nc2ccccc21 (stereo unspecified)	-3.9% (inactive)
CC(C)OC(=O)C(C#N)c1nc2ccccc2nc1N1CCN(Cc2ccccc2)CC1 (stereo unspecified)	30.6% (inactive)
Cc1cc(C)nc(N2CCN(c3ncnc4c3oc3ccccc34)CC2)n1	-16.1% (inactive)
Fc1ccccc1C(c1nnnn1Cc1ccc2c(c1)OCO2)N1CCN(Cc2ccccc2)CC1 (stereo unspecified)	62.9% (active)
O=C1C2(c3ccccc3)CN(CCCO)CC1(c1ccccc1)CN(CCCO)C2	6.9% (inactive)
CCc1ccccc1NC(=O)/C(=C/c1ccccc1)c1ccccc1	28.8% (inactive)
COc1ccccc1N1CC(C(=O)Nc2ccc(S(=O)(=O)N3CCOCC3)cc2)CC1=O (stereo unspecified)	-1.1% (inactive)
